Data: publication PMC5540273 (PLoS ONE, 2017)

Columns and labels:
Conditions in all cases: concentration: 1 μM,replicates: in singlicate; n = 1
PLK2 = test system: PLK2
PLK3 = test system: PLK3
PLK4 = test system: PLK4
PRKCD = test system: PRKCD
PRKCE = test system: PRKCE
PRKCH = test system: PRKCH
PRKCI = test system: PRKCI
PRKCQ = test system: PRKCQ
PRKD1 = test system: PRKD1
PRKD2 = test system: PRKD2
PRKD3 = test system: PRKD3
PRKG1 = test system: PRKG1
PRKG2 = test system: PRKG2
PRKR = test system: T1, PRKR
T1 construct: gene EIF2AK2

PRKX = test system: PRKX
PRP4 = test system: PRP4
PYK2 = test system: T2, PYK2
T2 construct: gene PTK2B

QSK = test system: QSK
RAF1 = test system: RAF1
RET = test system: RET
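Note: KINOMEscan kinase panel screen.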

Structure (SMILES)	%Inh (PLK2) [%]	%Inh (PLK3) [%]	%Inh (PLK4) [%]	%Inh (PRKCD) [%]	%Inh (PRKCE) [%]	%Inh (PRKCH) [%]	%Inh (PRKCI) [%]	%Inh (PRKCQ) [%]	%Inh (PRKD1) [%]	%Inh (PRKD2) [%]	%Inh (PRKD3) [%]	%Inh (PRKG1) [%]	%Inh (PRKG2) [%]	%Inh (PRKR) [%]	%Inh (PRKX) [%]	%Inh (PRP4) [%]	%Inh (PYK2) [%]	%Inh (QSK) [%]	%Inh (RAF1) [%]	%Inh (RET) [%]
CCOC(=O)N1CCC(n2cnc(-c3ccc(F)cc3)c2-c2ccnc(N)n2)CC1 [SB-219952]	2	0	25	0	4	0	8	1	32	5	0	40	26	0	8	0	10	0	0	30
Cc1cccc2c(-c3ccncc3)c(-c3ccc(F)cc3)nn12.Cl [GW461487]	0	0	0	3	10	0	23	0	2	36	0	9	8	0	3	7	22	15	11	18
Cc1ccn2nc(-c3ccc(F)cc3)c(-c3ccncc3)c2c1.Cl [GW457859]	0	0	2	0	14	8	18	8	17	20	30	0	19	12	21	28	0	0	15	4
Cc1n[nH]c2cc(Nc3ccnc(Nc4cccc(CN5CCOCC5)c4)n3)ccc12 [GW682569]	15	53	72	0	51	0	26	0	0	0	18	0	3	23	0	65	0	0	0	56
C[C@@H]1CCN(C(=O)N2CCCC2)C[C@@H]1N(C)c1ncnc2[nH]ccc12	20	21	44	17	17	13	30	0	0	54	26	29	13	0	0	0	0	0	10	41
C[C@@H]1CNc2c(sc3ccc4nc(-c5ccncc5)ccc4c23)C(=O)N1	1	8	92.7	22	65	0	0	8	49	12	34	35	57	0	34	0	3	0	0	14
Cn1ccc2ncnc(Oc3ccc(NC(=O)Nc4ccnc(C(F)(F)F)c4)c(Cl)c3)c21	0	0	11	0	0	0	0	7	0	4	0	0	9	0	1	14	9	0	16	100
Cn1ccc2ncnc(Oc3ccc(NC(=O)Nc4cncc(C(F)(F)F)c4)c(Cl)c3)c21	0	0	0	2	0	20	0	23	0	0	0	0	0	0	0	6	2	0	100	100
CCn1c(-c2nonc2N)nc2cncc(Br)c21 [SB-738004]	8	14	76	21	92.8	58	36	6	0	11	0	0	92.1	36	0	27	0	0	10	26
Cn1ccc2ncnc(Oc3ccc(NC(=O)Nc4cc(C(C)(C)C)on4)c(Cl)c3)c21	4	7	19	21	0	0	6	27	0	7	0	0	33	0	17	23	16	0	78	100
CC(C)c1nc(-c2cccc(NS(=O)(=O)c3ccccc3)c2)c(-c2ccnc(Nc3ccc4c(c3)CN(C)CC4)n2)s1 [GSK1649598]	0	0	99.8	0	0	0	45	11	93.9	99.9	100	0	0	29	5	8	48	49	87	95.4
COC(=O)c1cccc(NC(=O)NC2CCN(c3ccnc(Nc4cc(OC)c(OC)c(OC)c4)n3)C2)c1 (stereo not shown) [GSK1379767]	0	0	38	0	18	7	19	0	0	5	0	0	7	19	5	44	0	0	7	11
CN(c1ccc2c(c1)nc(NCc1ccc(F)cc1)n2C)c1ccnc(Nc2ccc(CS(C)(=O)=O)cc2)n1.Cl [GW813244]	3	21	73	11	100	0	18	0	0	24	7	9	0	0	0	0	39	0	96.4	100
Cl.Cl.NC[C@H](CC1CCCCC1)NC(=O)c1ccc(-c2ccnc3[nH]ccc23)s1 [GSK1581428]	0	0	41	100	98.5	100	22	95.3	91.8	96.7	96.2	99.9	99.2	13	97.9	81	41	9	0	38
COc1cccc(C2=C(Nc3cccc(Cl)c3)C(=O)NC2=O)c1 [SB-341556]	0	0	8	26	19	0	0	17	0	0	6	0	11	11	21	25	16	3	11	37
O=C1NCCc2[nH]c(-c3ccncc3)cc21	37	40	30	27	59	58	18	46	72	0	43	83	99.1	9	28	43	0	0	17	0
CN(c1cccc(CNc2nc(Nc3ccc4c(c3)CC(=O)N4)ncc2C(F)(F)F)c1)S(C)(=O)=O	70	69	89	27	16	0	22	38	27	39	28	0	0	0	0	0	71	0	0	85
CCn1c(-c2nonc2N)nc2cncc(CNC3CCNCC3)c21.Cl [SB-747651]	0	0	0	77	66	89	10	43	0	0	50	74	86	0	55	20	0	1	97.5	5
CNC(=O)c1ccccc1Nc1nc(Nc2cccc(CS(C)(=O)=O)c2)ncc1C.O=CO [GSK1520489]	68	17	100	13	77	0	17	42	0	6	13	0	8	28	0	82	99.5	22	2	100
COc1cc2ncn(-c3cc(OCC4CCCCC4)c(C(N)=O)s3)c2cc1OC [GSK204559]	99.3	99.3	4	24	0	30	0	32	0	0	2	9	0	0	10	0	0	12	9	17
